Data on ten molecules can be found in PubChem BioAssay (NCI).

Assay [1] in a line: NCI Yeast Anticancer Drug Screen. Data for the rad50 strain (AID 155).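 Also: 0% = growth of vehicle-only cultures of the same strain.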 As to conditions: S. cerevisiae rad50 strain growth inhibition, active compounds read high. The method, boiled down: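 Cells are treated with compound, grown, and their growth is then scored against vehicle-only cultures of the same repair-deficient yeast strain.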
A short description of assay [2]: NCI Yeast Anticancer Drug Screen. Data for the mec2-1 strain (AID 157). As to conditions: S. cerevisiae mec2-1 strain, active compounds read high. The essentials:
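Using mec2-1 yeast: add compound, measure growth, express inhibition versus vehicle-treated cultures.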

Assay [3] is described as follows: NCI Yeast Anticancer Drug Screen. Data for the sgs1 mgt1 strain (AID 161).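 Also: 0% = growth of cultures given vehicle only.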 As to conditions: S. cerevisiae sgs1 mgt1 strain, active compounds read high. The method, boiled down: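 This yeast growth screen uses a strain with defined DNA-repair lesions; compound-treated growth is compared with vehicle-treated growth.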
Assay [4] in a line: NCI Yeast Anticancer Drug Screen. Data for the cln2 rad14 strain (AID 165).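 Also: 0% = growth equal to vehicle treated cultures.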 Particulars: S. cerevisiae cln2 rad14 strain, active compounds read high. The essentials:
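Yeast strain cln2 rad14, bearing defects in cell cycle control and DNA repair, serves as the test system; values reflect growth inhibition compared with vehicle.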

A short description of assay [5]: NCI Yeast Anticancer Drug Screen. Data for the bub3 strain (AID 167). As to conditions: S. cerevisiae bub3 mutant strain, active compounds read high. The essentials:
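Part of a panel of yeast mutants defective in DNA damage repair or cell cycle regulation. Each strain is grown with compound, and inhibition is calculated relative to solvent-treated cultures.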

Assay [6] can be described thus: NCI Yeast Anticancer Drug Screen. Data for the mlh1 rad18 strain (AID 175). As to conditions: S. cerevisiae mlh1 rad18 strain growth inhibition, active compounds read high. The method, boiled down:
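Steps: expose repair-defective yeast to compound; measure growth; express inhibition against vehicle-treated controls.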

The mark [7] stands for this setting: at 5.0 µM (retest, dose inferred, filed as 0.5).
[8] abbreviates: at 50.0 µM (retest, dose inferred, filed as 5.0).

Compounds without any hit were thinned out: in the full panel of roughly 79,000, 15% have a hit. Values without a mark were called inactive. The source made the active and inactive calls. Rule as the data show it: active = growth inhibition above about 70%; inactive = the rest.

Regarding `COc1ccc(N=C2C(=S)N(c3ccc(OC)cc3)/C(=N/S(=O)(=O)c3ccccc3)N2c2ccccc2)cc1`, the growth inhibition in assay [1] (setting [7]) was 10%; in assay [1] (setting [8]), 18%; in assay [1] (at 50.0 µM), 8.6%; in assay [2] (setting [7]) it was 9%; in assay [2] (setting [8]), 23%; in assay [2] (at 50.0 µM), -4.1%. The growth inhibition in assay [3] (setting [7]) was -23%; in assay [3] (setting [8]), 0%; in assay [3] (at 50.0 µM), 5.7%; in assay [4] (setting [7]), -11%; in assay [4] (setting [8]), 3%; in assay [4] (at 50.0 µM) it was 11.2%. Besides, the growth inhibition in assay [5] (setting [7]) is -13%; in assay [5] (setting [8]), 11%; in assay [5] (at 50.0 µM), 1.65%; in assay [6] (setting [7]), 14%; in assay [6] (setting [8]), 16%; in assay [6] (at 50.0 µM), 14%.

For the molecule `N=C(N)c1cccc(-c2ccc(-c3ccccc3)o2)c1`, the growth inhibition in assay [1] (setting [7]) is -3%; in assay [1] (setting [8]) it was 62%; in assay [1] (at 50.0 µM), 92.2% (active); in assay [2] (setting [7]), 4%; in assay [2] (setting [8]), 72% (active); in assay [2] (at 50.0 µM), 89.8% (active). In addition, the growth inhibition is 0% in assay [3] (setting [7]); 94% (active) in assay [3] (setting [8]); 57.2% in assay [3] (at 50.0 µM); 2% in assay [4] (setting [7]); 67% in assay [4] (setting [8]); 93.8% (active) in assay [4] (at 50.0 µM). The growth inhibition in assay [5] (setting [7]) is 3%; in assay [5] (setting [8]), 71% (active); in assay [5] (at 50.0 µM) it was 79% (active); in assay [6] (setting [7]), -11%; in assay [6] (setting [8]) it was 85% (active); in assay [6] (at 50.0 µM), 97% (active).

`CN(C)C1CCC2C3CCC4=CC(=O)CCC4(C)C3CCC21C` (stereo not given): the growth inhibition in assay [1] (setting [7]) is 2%; in assay [1] (setting [8]), 28%; in assay [1] (at 50.0 µM), 77.1% (active); in assay [2] (setting [7]) it was 17%; in assay [2] (setting [8]), 21%; in assay [2] (at 50.0 µM), 48%. Moreover, the growth inhibition in assay [3] (setting [7]) was 8%; in assay [3] (setting [8]), 39%; in assay [3] (at 50.0 µM) it was 69.5%; in assay [4] (setting [8]) it was 55%; in assay [4] (at 50.0 µM) it was 47.1%; in assay [5] (setting [7]), 2%. Besides, the growth inhibition in assay [5] (setting [8]) is -63%; in assay [5] (at 50.0 µM) it was 40%; in assay [6] (setting [7]), 2%; in assay [6] (setting [8]), 35%; in assay [6] (at 50.0 µM), 51.7%.

As for `O=C(Nc1cc(Cl)ccc1Oc1cc(Cl)c(Cl)cc1S(=O)(=O)O)Nc1cc(Cl)ccc1Oc1cc(Cl)c(Cl)cc1S(=O)(=O)O`, the growth inhibition in assay [1] (setting [7]) was -10%; in assay [1] (setting [8]), 81% (active); in assay [1] (at 50.0 µM), 85% (active); in assay [2] (setting [7]), -3%; in assay [2] (setting [8]) it was 73% (active); in assay [2] (at 50.0 µM) it was 87.4% (active). The growth inhibition in assay [3] (setting [7]) is -13%; in assay [3] (setting [8]) it was 79% (active); in assay [3] (at 50.0 µM) it was 84.1% (active); in assay [4] (setting [7]), 23%; in assay [4] (setting [8]), 56%; in assay [4] (at 50.0 µM), 76% (active). In addition, the growth inhibition in assay [5] (setting [7]) is 14%; in assay [5] (setting [8]) it was 78% (active); in assay [5] (at 50.0 µM), 86% (active); in assay [6] (setting [7]), -4%; in assay [6] (setting [8]), 91% (active); in assay [6] (at 50.0 µM), 85.3% (active).

On to `c1ccc([Si](C[CH2][Sn]([c]2ccccc2)([c]2ccccc2)[c]2ccccc2)(c2ccccc2)c2ccc([Si](C[CH2][Sn]([c]3ccccc3)([c]3ccccc3)[c]3ccccc3)(c3ccccc3)c3ccccc3)cc2)cc1`, for which the growth inhibition was 99% (active) in assay [1] (setting [7]); 98% (active) in assay [1] (setting [8]); 77.3% (active) in assay [1] (at 50.0 µM); 99% (active) in assay [2] (setting [7]); 99% (active) in assay [2] (setting [8]); 89.5% (active) in assay [2] (at 50.0 µM). Also, the growth inhibition in assay [3] (setting [7]) was 100% (active); in assay [3] (setting [8]), 98% (active); in assay [3] (at 50.0 µM) it was 71.9% (active); in assay [4] (setting [7]) it was 99% (active); in assay [4] (setting [8]), 98% (active); in assay [4] (at 50.0 µM), 83.8% (active). Further, the values for the growth inhibition in assay [6] (setting [7]), in assay [6] (setting [8]) and in assay [6] (at 50.0 µM) were 99% (active), 98% (active) and 73.1% (active), respectively.

Consider `C=CCOc1ccc(/C=N/NC(N)=S)cc1`, for which the growth inhibition in assay [1] (setting [7]) was 10%; in assay [1] (setting [8]), 83% (active); in assay [1] (at 50.0 µM), 88.3% (active); in assay [2] (setting [7]) it was 13%; in assay [2] (setting [8]) it was 81% (active); in assay [2] (at 50.0 µM), 87.3% (active). Besides, the growth inhibition was 15% in assay [3] (setting [7]); 78% (active) in assay [3] (setting [8]); 44% in assay [3] (at 50.0 µM); 6% in assay [4] (setting [7]); 87% (active) in assay [4] (setting [8]); 58.2% in assay [4] (at 50.0 µM). Moreover, the growth inhibition is 5% in assay [5] (setting [7]); 91% (active) in assay [5] (setting [8]); 88.1% (active) in assay [5] (at 50.0 µM); 10% in assay [6] (setting [7]); 90% (active) in assay [6] (setting [8]); 52.1% in assay [6] (at 50.0 µM).

Consider `O=C(Nc1ccc(Cl)cc1)Nc1nnc2nc(C(C(=O)c3ccc(F)cc3)c3nc4nnc(NC(=O)Nc5ccc(Cl)cc5)n4[nH]c3=O)c(=O)[nH]n12`, for which the growth inhibition is -11% in assay [1] (setting [7]); 32% in assay [1] (setting [8]); 99.5% (active) in assay [1] (at 50.0 µM); -19% in assay [2] (setting [7]); 56% in assay [2] (setting [8]); 99.5% (active) in assay [2] (at 50.0 µM). Besides, the growth inhibition in assay [3] (setting [7]) is 4%; in assay [3] (setting [8]) it was 33%; in assay [3] (at 50.0 µM) it was 99.5% (active); in assay [4] (setting [7]) it was -38%; in assay [4] (setting [8]), 36%; in assay [4] (at 50.0 µM), 99.2% (active). Moreover, the growth inhibition in assay [5] (setting [7]) was -26%; in assay [5] (setting [8]), 48%; in assay [5] (at 50.0 µM), 99% (active); in assay [6] (setting [7]) it was -10%; in assay [6] (setting [8]) it was 64%; in assay [6] (at 50.0 µM) it was 99.5% (active).

In the case of `COC(=O)C1(c2ccc(N(C)C)cc2OC)CCCN(C(=O)Oc2ccccc2[N+](=O)[O-])CCc2c1[nH]c1ccccc21` (stereo not given), the growth inhibition was 69% in assay [1] (setting [7]); 71% (active) in assay [1] (setting [8]); 74.9% (active) in assay [1] (at 50.0 µM); 83% (active) in assay [2] (setting [7]); 80% (active) in assay [2] (setting [8]); 66.8% in assay [2] (at 50.0 µM). In addition, the growth inhibition in assay [3] (setting [7]) was 52%; in assay [3] (setting [8]) it was 55%; in assay [3] (at 50.0 µM), 72.8% (active); in assay [4] (setting [7]), 39%; in assay [4] (setting [8]), 52%; in assay [4] (at 50.0 µM) it was 50.5%. Also, the values for the growth inhibition in assay [6] (setting [7]), in assay [6] (setting [8]) and in assay [6] (at 50.0 µM) were 83% (active), 88% (active) and 75.2% (active), respectively.

For `[N-]=[N+]=NC1=C(C(=O)c2ccccc2)C(=O)c2cccc3cccc1c23`, the growth inhibition in assay [1] (setting [7]) was 13%; in assay [1] (setting [8]), 18%; in assay [1] (at 50.0 µM), 32.7%; in assay [2] (setting [7]) it was 6%; in assay [2] (setting [8]) it was 27%; in assay [2] (at 50.0 µM) it was 20.4%. Moreover, the growth inhibition was 18% in assay [3] (setting [7]); 30% in assay [3] (setting [8]); 37% in assay [3] (at 50.0 µM); 6% in assay [4] (setting [7]); 17% in assay [4] (setting [8]); 35.2% in assay [4] (at 50.0 µM). Also, the growth inhibition was 4% in assay [6] (setting [7]), 29% in assay [6] (setting [8]) and 70% (active) in assay [6] (at 50.0 µM).

As to `CCN1C(Cl)=NS(=O)(=O)c2ccccc21`, the growth inhibition in assay [1] (setting [7]) was 17%; in assay [1] (setting [8]), 36%; in assay [1] (at 50.0 µM), -24.4%; in assay [2] (setting [7]), 24%; in assay [2] (setting [8]), 43%; in assay [2] (at 50.0 µM), -3.45%. Besides, the growth inhibition in assay [3] (setting [7]) is 22%; in assay [3] (setting [8]), 39%; in assay [3] (at 50.0 µM) it was -8.5%; in assay [4] (setting [7]) it was 19%; in assay [4] (setting [8]), 32%; in assay [4] (at 50.0 µM), -4%. The growth inhibition in assay [5] (setting [7]) was 19%; in assay [5] (setting [8]) it was 53%; in assay [5] (at 50.0 µM), -0.05%; in assay [6] (setting [7]), 25%; in assay [6] (setting [8]), 46%; in assay [6] (at 50.0 µM), 21.2%.
